# Source: PubChem BioAssay (NCATS)
# Records with an inconclusive call do not appear. The source holds several records for some structures; these can differ, active in one and inactive in another. Activity calls are given as the source filed them. Unless noted, the call rests on the fitted dose curve; in most records, active means well fitted curve in the direction sought with a large enough effect; inconclusive means small, poorly fitted or top-dose-only effect, or another doubt; inactive means no such curve, though single readings can be large; an effect the other way counts as inactive or inconclusive.
# Experiments:
# [1] = UWB1.289 Cancer Cell Toxicity qHTS against the NCATS CANVASS Library (AID 1347347); further: nearly all actives have a fitted effect of over 60% in size; further: potency means the concentration at half of the fitted maximal effect
# Procedure, shortened: (§1)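 Per well, 1000 cells; exposure 72 h with compound at 11 final concentrations; readout CellTiter-Glo luminescence.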
# [2] = Panc-1005 Cancer Cell Toxicity qHTS against the NCATS CANVASS Library (AID 1347349); further: nearly all actives have a fitted effect of over 60% in size; further: potency means the concentration at half of the fitted maximal effect
# Procedure, shortened: as §1
# [3] = UWB1.289-WTBRCA1 Cancer Cell Toxicity qHTS against the NCATS CANVASS Library (AID 1347354)
# Procedure, shortened: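 First, 1000 cells go into each well and rest for 4 hours. Next, an 11-point dilution range is pinned in. Plates then incubate 72 hours before CellTiter-Glo addition and luminescence reading.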
# [4] = G06 Cancer Cell Toxicity qHTS against the NCATS CANVASS Library (AID 1347368); further: nearly all actives have a fitted effect of over 60% in size; further: potency means the concentration at half of the fitted maximal effect
# Procedure, shortened: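 Cells were plated at 500 per well, then compounds were added over an 11-point range. After 72 hr at 37C, CellTiterGlo was added and luminescence measured as ATP content.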
# [5] = Primary qHTS to identify inhibitors of SARS-CoV-2 cell entry (AID 1645846; calls by dose curve; further: nearly all actives have a fitted effect of over 45% in size; further: potency means the concentration at half of the fitted maximal effect); settings: SARS-CoV-2 pseudovirus cell entry assay, luminescence; activity change, negative = inhibition: at 57.1 µM (top of the series) unless noted
# Procedure, shortened: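 Entry measured by luciferase signal 48 h after adding SARS-CoV-2-S pseudotyped MLV particles to HEK293-ACE2 cells preincubated 1 h with compounds. Normalisation: bald particles and spike particles.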
# [6] = qHTS assay to identify inhibitors of the type 1 interferon - major histocompatibility complex class I in skeletal muscle: Counter screen cell viability and HiBit confirmation (AID 1347412); settings: iHSKM muscle cells + IFN-b, HiBiT or CellTiter-Glo, 24 h; for activity change, negative = inhibition: at 45.9 µM (top of the series); further: potency means the concentration at half of the fitted maximal effect; on activity change, negative = inhibition: on the % scale 0 is the no-effect control and ±100 the full control effect; on all read-outs here: nearly all actives have a fitted effect of over 60% in size
# Procedure, shortened: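 After 24 h with human IFN-beta (4 ng/ml) and compound titrations (top 46 uM final, 1:3, 12 points), HLA-B HiBit myoblasts were lysed for either Nano-Glo HiBiT luminescence or CellTiter Glo viability on paired plates.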
# [7] = Primary qHTS for Huh7 cytotoxicity: counterscreen for inhibitors of MERS-S pseudotyped particle cell entry (AID 1479147; calls by dose curve); settings: outcome: dose series up to 57.1 µM unless noted
# [8] = Primary qHTS for Vero E6 cytotoxicity: counterscreen for inhibitors of SARS-S pseudo-typed particle cell entry (AID 1479150; calls by dose curve); settings: outcome: dose series up to 57.1 µM unless noted
# [9] = Primary qHTS for inhibitors of SARS-S pseudo-typed particle cell entry (AID 1479145; calls by dose curve; further: potency means the concentration at half of the fitted maximal effect; nearly all actives have a fitted effect of over 45% in size); settings: outcome: dose series up to 57.1 µM unless noted
# [10] = target: Glucocorticoid receptor (Homo sapiens) (UniProt P04150); assay: GR-EFC Redistribution (AID 451; calls by dose curve; further: potency means the concentration at half of the fitted maximal effect); settings: CHO-K1 GR-EFC translocation, beta-gal luminescence, 2 h
# Procedure, shortened: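 CHO-K1 cells stably expressing nuclear-localized β-gal enzyme acceptor and GR fused C-terminally to the enzyme donor fragment; ligand-driven nuclear translocation restores β-gal by complementation. Compounds titrated up to 46 uM final, 2 h at 37 °C; luminescence read.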
# [11] = target: Mitogen-activated protein kinase 10 (Mus musculus) (UniProt Q61831); assay: JNK3 AlphaScreen Assay (AID 530; active means well fitted curve in either direction with a large enough effect, not every such curve was filed as active;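 further: kinase came from lysate of stimulated human HepG2 cells; signal reports phosphorylation of biotinylated GST-cJun 1-79 at Ser73 with 10 µM ATP; on the % scale 0 is the no-effect control and ±100 the full control effect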)
# Procedure, shortened: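 Phosphorylation of biotinylated GST-cJun(1-79) at Ser73 is measured by AlphaScreen proximity luminescence. Enzyme is JNK3 in HepG2 lysates activated with interleukin-1beta and tumor necrosis factor alpha; ATP is 10 uM final.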
# [12] = target: 3',5'-cyclic-AMP phosphodiesterase 4B (Homo sapiens) (UniProt Q07343); assay: qHTS Assay for Inhibitors of PDE-IV (AID 607; active means well fitted activation curve with a large enough effect in the main read-out, with a control signal flat, not every such curve was filed as active; further: % of control where 0% means no effect)
# Procedure, shortened: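 Cell-based read-out of cAMP via a modified cyclic nucleotide-gated channel and membrane potential dye (535/590 nm) in HEK293 cells expressing PDE4 endogenously. Compounds tested up to 22.9 uM final; 100 uM RO 20-1724 reference.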
# Chain of Glucocorticoid receptor (Homo sapiens) (P04150 whole entry, looked up, the tested form may be a part): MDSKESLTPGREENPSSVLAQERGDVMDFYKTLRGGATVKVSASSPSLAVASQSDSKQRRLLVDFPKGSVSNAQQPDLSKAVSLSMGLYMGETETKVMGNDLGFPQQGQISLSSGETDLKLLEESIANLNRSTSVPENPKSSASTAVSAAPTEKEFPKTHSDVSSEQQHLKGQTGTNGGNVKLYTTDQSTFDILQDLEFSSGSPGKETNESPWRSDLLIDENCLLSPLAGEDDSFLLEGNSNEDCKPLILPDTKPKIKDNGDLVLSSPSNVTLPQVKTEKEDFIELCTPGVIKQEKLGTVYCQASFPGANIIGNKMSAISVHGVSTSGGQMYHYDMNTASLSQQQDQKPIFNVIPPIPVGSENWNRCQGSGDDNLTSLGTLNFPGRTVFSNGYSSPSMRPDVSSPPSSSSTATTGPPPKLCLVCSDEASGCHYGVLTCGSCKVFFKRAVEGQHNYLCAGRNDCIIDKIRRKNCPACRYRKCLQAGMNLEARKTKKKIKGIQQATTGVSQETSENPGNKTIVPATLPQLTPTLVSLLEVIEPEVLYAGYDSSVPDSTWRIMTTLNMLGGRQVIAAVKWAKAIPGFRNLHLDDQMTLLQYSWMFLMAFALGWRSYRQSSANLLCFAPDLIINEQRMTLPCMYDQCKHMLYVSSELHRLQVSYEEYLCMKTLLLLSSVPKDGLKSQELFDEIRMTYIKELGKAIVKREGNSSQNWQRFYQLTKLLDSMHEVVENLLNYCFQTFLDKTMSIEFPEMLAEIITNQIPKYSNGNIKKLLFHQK
# Chain of 3',5'-cyclic-AMP phosphodiesterase 4B (Homo sapiens) (Q07343 whole entry, looked up): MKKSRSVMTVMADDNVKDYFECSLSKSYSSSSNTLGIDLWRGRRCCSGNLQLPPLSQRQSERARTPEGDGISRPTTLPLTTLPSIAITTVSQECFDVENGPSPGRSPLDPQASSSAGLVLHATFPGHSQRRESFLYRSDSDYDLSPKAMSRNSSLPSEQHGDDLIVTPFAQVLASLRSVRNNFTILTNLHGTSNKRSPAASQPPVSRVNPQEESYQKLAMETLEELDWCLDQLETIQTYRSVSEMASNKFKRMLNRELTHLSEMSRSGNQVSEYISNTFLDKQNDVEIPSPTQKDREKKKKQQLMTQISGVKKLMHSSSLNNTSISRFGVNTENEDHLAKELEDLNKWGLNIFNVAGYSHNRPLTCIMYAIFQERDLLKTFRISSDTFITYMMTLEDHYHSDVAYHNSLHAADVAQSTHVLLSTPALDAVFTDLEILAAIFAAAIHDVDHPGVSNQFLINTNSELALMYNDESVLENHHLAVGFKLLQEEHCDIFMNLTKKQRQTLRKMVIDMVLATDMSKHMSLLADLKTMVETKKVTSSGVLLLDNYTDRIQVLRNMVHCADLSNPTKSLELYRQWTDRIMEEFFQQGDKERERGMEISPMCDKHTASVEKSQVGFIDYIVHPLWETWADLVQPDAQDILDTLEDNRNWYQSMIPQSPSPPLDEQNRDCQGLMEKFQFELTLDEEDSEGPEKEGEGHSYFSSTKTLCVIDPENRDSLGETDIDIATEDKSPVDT
compound,measurement,setting,value
C=CC(C)(C)[C@@]12C[C@H]3C(=O)N/C(=C/c4cnc[nH]4)C(=O)N3[C@@H]1Nc1ccccc12,Potency,[1],inactive
same,Potency,[2],inactive
same,Potency,[3],inactive
same,Potency,[4],inactive
C/C=C(\C)C(=O)O[C@@H]1[C@@H](O)[C@@H]2O[C@H]3[C@H](O[C@@H](CCCCC)CCCCCCC(=O)CCC(=O)OC[C@@H](O2)[C@H]1OC(=O)/C=C/c1ccccc1)O[C@H](C)[C@H](OC(C)=O)[C@@H]3O,Potency,[1],0.594 µM (active)
same,Potency,[2],0.0335 µM (active)
same,Potency,[3],inactive
same,Potency,[4],0.0047 µM (active)
C/C=C1/CN2CC[C@]34C(=C(C(=O)OC)[C@H]1C[C@H]23)Nc1ccccc14,Potency,[1],inactive
same,Potency,[3],inactive
C[C@]12CC(O)C3[C@@H](CC[C@@H]4C[C@@H](O)CC[C@]34CO)[C@@]1(O)CC[C@@H]2C1=CC(=O)OC1 (stereo partly drawn),Potency,[1],4.2 µM (active)
same,Potency,[4],4.18 µM (active)
COC1=C(C2=C(OC)C(=O)c3cc4c(c(O)c3C2=O)C(=O)O[C@H](C)C4)C(=O)c2c(cc3c(c2O)C(=O)O[C@H](C)C3)C1=O,Potency,[3],inactive
same,Potency,[4],inactive
C=CC(C)(C)[C@@]12C[C@H]3C(=O)N/C(=C\c4cnc[nH]4)C(=O)N3[C@@H]1Nc1ccccc12,Potency,[1],inactive
same,Potency,[2],inactive
same,Potency,[3],inactive
same,Potency,[4],inactive
c1ccc2nc3c(cc2c1)[nH]c1ccccc13,Potency,[1],inactive
same,Potency,[3],inactive
CCC(=O)N[C@@H](C[C@H](C)C(Cl)(Cl)Cl)C(=O)N1C(=O)C=C(OC)[C@@H]1C[C@H](C)C(Cl)Cl,Potency,[2],inactive
same,Potency,[3],inactive
same,Potency,[4],inactive
COC(=O)[C@@]12OC[C@]34[C@H]([C@@H](O)[C@@H]1O)[C@@]1(C)CC(=O)C(O)=C(C)[C@@H]1C[C@H]3OC(=O)[C@H](OC(=O)/C=C(\C)C(C)C)[C@@H]24,"activity change, negative = inhibition",[5],-94.1%
same,Potency,[6]; HiBiT,0.0883 µM (active)
same,"activity change, negative = inhibition",[6]; Viability,-8.02% (inactive)
O=C(CBr)N1CC([N+](=O)[O-])([N+](=O)[O-])C1,"activity change, negative = inhibition",[5],-11.3% [at 114 µM]
COc1cc2cc(c1Cl)N(C)C(=O)C[C@H](OC(=O)C(C)C)[C@]1(C)O[C@@H]1[C@H](C)[C@@H]1C[C@@](O)(NC(=O)O1)[C@H](OC)/C=C/C=C(\C)C2,"activity change, negative = inhibition",[5],-80.9%
C[C@]12COC(=O)C[C@@H]1CC[C@@H]1[C@@H]2CC[C@@]2(C)[C@H]1CC[C@]2(C)O,"activity change, negative = inhibition",[5],-8.16%
CO/C1=C/C(C)=C\[C@@H](C)[C@@H](O)[C@@H](C)C/C(C)=C\C=C/[C@H](OC)[C@@H]([C@@H](C)[C@@H](O)[C@H](C)[C@@]2(O)C[C@@H](O)[C@H](C)[C@@H](C(C)C)O2)OC1=O,Potency,[5],1.58 µM (active)
C=C(C)[C@@H]1CCC(C)=C[C@H]1c1c(O)cc(CCCCC)cc1O,Potency,[7],inactive
same,Potency,[8],inactive
same,"activity change, negative = inhibition",[6]; Viability,5.14% (inactive)
Cc1[nH]ncc1-c1cc2nc([C@@H]3CC4CCN3CC4)[nH]c(=O)c2s1,Potency,[6]; HiBiT,4.43 µM (active)
same,"activity change, negative = inhibition",[6]; Viability,15.9% (inactive)
O=C1/C(=C\c2ccccc2)C[C@@]2(O)[C@H]3Cc4ccc(O)c5c4[C@@]2(CCN3CC2CC2)[C@H]1O5,Potency,[6]; HiBiT,3.52 µM (active)
Cc1c(N)nc([C@H](CC(N)=O)NC[C@@H](N)C(N)=O)nc1C(=O)N[C@H](C(=O)N[C@@H](C)[C@H](O)[C@@H](C)C(=O)N[C@@H](C(=O)NCCc1nc(-c2nc(C(=O)NCCC[S+](C)C)cs2)cs1)[C@@H](C)O)C(O[C@H]1O[C@H](CO)[C@H](O)[C@@H](O)[C@H]1O[C@H]1O[C@H](CO)[C@@H](O)[C@H](OC(N)=O)[C@@H]1O)c1cnc[nH]1 (stereo partly drawn),Potency,[9],14.1 µM (active)
same,Potency,[7],inactive
same,Potency,[8],inactive
same,Potency,[5],1.12 µM (active)
same,"activity change, negative = inhibition",[5],-97.2%
COc1cc(C)[nH]c(=O)c1CNC(=O)c1c(C)n([C@H](C)C2CCN(CC(F)(F)F)CC2)c2ccccc12,"activity change, negative = inhibition",[5],4.42%
CC(=O)OC[C@H]1O[C@@H]([S-])[C@H](OC(C)=O)[C@@H](OC(C)=O)[C@@H]1OC(C)=O.CC[PH+](CC)CC.[Au],Potency,[5],1.26 µM (active)
same,Potency,[6]; HiBiT,1.11 µM (active)
CCCCCCC(C)(C)c1cc(O)c2c(c1)OC(C)(C)C1CC=C(CO)C[C@H]21 (stereo partly drawn),Potency,[6]; Viability,35.2 µM (active)
C[C@@]12OC(=O)[C@]1([C@@H](O)[C@@H]1C=CCCC1)NC(=O)[C@@H]2CCCl,"activity change, negative = inhibition",[5],-97.7%
same,Potency,[6]; HiBiT,0.176 µM (active)
C[C@@H]1CC[C@@]2(OC1)O[C@H]1C[C@H]3[C@@H]4CC=C5C[C@@H](O[C@@H]6O[C@H](CO)[C@@H](O[C@@H]7O[C@@H](C)[C@H](O)[C@@H](O)[C@H]7O)[C@H](O)[C@H]6O[C@@H]6O[C@@H](C)[C@H](O)[C@@H](O)[C@H]6O)CC[C@]5(C)[C@H]4CC[C@]3(C)[C@H]1[C@@H]2C,Potency,[5],12.6 µM (active)
same,Potency,[6]; HiBiT,22.2 µM (active)
same,Potency,[6]; Viability,17.6 µM (active)
CN1C(=O)[C@@H](NC(=O)[C@H](CCC(F)(F)F)[C@H](CCC(F)(F)F)C(N)=O)N=C(c2ccccc2)c2ccccc21,"activity change, negative = inhibition",[5],-8.27%
C/C=C(\C)C(=O)N[C@@H](c1ccccc1)[C@@H](O)C(=O)O[C@H]1C[C@@]2(O)[C@@H](OC(=O)c3ccccc3)[C@@H]3[C@]4(OC(C)=O)CO[C@@H]4C[C@H](O)[C@@]3(C)C(=O)[C@H](OC(C)=O)C(=C1C)C2(C)C,"activity change, negative = inhibition",[5],-81.8%
C=C[C@H]1CN2CCC1C[C@@H]2[C@@H](O)c1ccnc2ccccc12 (stereo partly drawn),"activity change, negative = inhibition",[5],-29.6%
C[C@@H](C1CC[C@@]2(O)C3=CC(=O)[C@@H]4C[C@@H](O)[C@@H](O)C[C@]4(C)[C@H]3CC[C@]12C)[C@H](O)CCC(C)(C)O (stereo partly drawn),"activity change, negative = inhibition",[5],-30.2%
CC1(C)CC[C@]2(NC(=O)C(C)(F)F)CC[C@]3(C)[C@H](C(=O)C=C4[C@@]5(C)C=C(C#N)C(=O)C(C)(C)[C@@H]5CC[C@]43C)[C@@H]2C1,Potency,[5],1 µM (active)
same,Potency,[6]; HiBiT,1.57 µM (active)
CO[C@H]1CCC(O[C@H]2C[C@H]([C@]3(C)CC[C@]4(C[C@H](O)[C@@H](C)[C@@H]([C@@H](C)/C=C(\C)C(=O)[C@H](C)C[C@H](C)C(=O)O)O4)O3)O[C@]3(O[C@@H]([C@H]4O[C@@](O)(CO)[C@H](C)C[C@@H]4C)C[C@@H]3C)[C@@H]2C)O[C@@H]1C (stereo partly drawn),Potency,[6]; HiBiT,12.5 µM (active)
same,Potency,[6]; Viability,14 µM (active)
CC(C)(O)/C=C\C(=O)[C@](C)(O)[C@H]1[C@H](O)C[C@]2(C)[C@@H]3CC=C4[C@@H](C=C(O)C(=O)C4(C)C)[C@]3(C)C(=O)C[C@@]12C,Potency,[10],> 9.22 µM (inactive)
same,"activity change, negative = inhibition",[11],2.97% [at 11.4 µM] (inactive)
same,Potency,[12],inactive
same,Potency,[5],0.794 µM (active)
same,Potency,[6]; HiBiT,6.25 µM (active)
same,"activity change, negative = inhibition",[6]; Viability,186% (inactive)
O=C(O)CNC(=O)C1C(=O)N(C2CCCCC2)C(=O)N(C2CCCCC2)C1=O,"activity change, negative = inhibition",[5],-12.5%
COC(=O)[C@]12CCC(C)(C)C[C@H]1[C@H]1C(=O)C=C3[C@@]4(C)C=C(C#N)C(=O)C(C)(C)[C@@H]4CC[C@@]3(C)[C@]1(C)CC2,Potency,[5],1 µM (active)
same,Potency,[6]; HiBiT,1.57 µM (active)
CC(N[C@H]1C[C@@H]1c1ccccc1)c1ccc2c(c1)OCCO2 (stereo partly drawn),"activity change, negative = inhibition",[5],-4.37%
